Experiments:
Assay in all cases: log2 ratio of Biotin-Ahx-Ub-VS probe labelling (fragment/DMSO); higher = less target engagement (more negative = stronger competition), active = hit call of the paper (q ≤ 0.05, log2 ratio ≤ -1)
Conditions in all cases: compound concentration: 200 uM; treatment time: 3 h
OTUD6B = target: T1, OTUD6B (UniProt Q8N6M0)
T1 sequence (whole entry): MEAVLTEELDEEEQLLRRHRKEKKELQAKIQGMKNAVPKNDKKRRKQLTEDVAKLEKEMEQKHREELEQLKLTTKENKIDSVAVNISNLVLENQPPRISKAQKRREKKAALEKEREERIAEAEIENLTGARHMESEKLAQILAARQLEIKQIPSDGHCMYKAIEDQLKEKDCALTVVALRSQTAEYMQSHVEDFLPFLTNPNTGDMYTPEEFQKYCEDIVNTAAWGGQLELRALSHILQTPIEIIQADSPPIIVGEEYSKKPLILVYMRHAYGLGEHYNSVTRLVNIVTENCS
Summary of the method: (§1)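 Each value is an average log2 ratio of fragment to vehicle, tested by unpaired t-test. The underlying Spectronaut label-free quantities were global-median-normalised, and only proteins with ≥2 unique peptides were included. Triplicate HEK293T lysate samples (495 µg) were exposed to fragment at 200 µM or vehicle for 3 h, then to Biotin-Ahx-Ub-VS at 0.5 µM final for 1 h, before NeutrAvidin enrichment of labelled DUBs, LysC and trypsin digestion, and diaPASEF LC-MS/MS.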

OTUD7B = target: T2, OTUD7B (UniProt Q6GQQ9)
T2 sequence (whole entry): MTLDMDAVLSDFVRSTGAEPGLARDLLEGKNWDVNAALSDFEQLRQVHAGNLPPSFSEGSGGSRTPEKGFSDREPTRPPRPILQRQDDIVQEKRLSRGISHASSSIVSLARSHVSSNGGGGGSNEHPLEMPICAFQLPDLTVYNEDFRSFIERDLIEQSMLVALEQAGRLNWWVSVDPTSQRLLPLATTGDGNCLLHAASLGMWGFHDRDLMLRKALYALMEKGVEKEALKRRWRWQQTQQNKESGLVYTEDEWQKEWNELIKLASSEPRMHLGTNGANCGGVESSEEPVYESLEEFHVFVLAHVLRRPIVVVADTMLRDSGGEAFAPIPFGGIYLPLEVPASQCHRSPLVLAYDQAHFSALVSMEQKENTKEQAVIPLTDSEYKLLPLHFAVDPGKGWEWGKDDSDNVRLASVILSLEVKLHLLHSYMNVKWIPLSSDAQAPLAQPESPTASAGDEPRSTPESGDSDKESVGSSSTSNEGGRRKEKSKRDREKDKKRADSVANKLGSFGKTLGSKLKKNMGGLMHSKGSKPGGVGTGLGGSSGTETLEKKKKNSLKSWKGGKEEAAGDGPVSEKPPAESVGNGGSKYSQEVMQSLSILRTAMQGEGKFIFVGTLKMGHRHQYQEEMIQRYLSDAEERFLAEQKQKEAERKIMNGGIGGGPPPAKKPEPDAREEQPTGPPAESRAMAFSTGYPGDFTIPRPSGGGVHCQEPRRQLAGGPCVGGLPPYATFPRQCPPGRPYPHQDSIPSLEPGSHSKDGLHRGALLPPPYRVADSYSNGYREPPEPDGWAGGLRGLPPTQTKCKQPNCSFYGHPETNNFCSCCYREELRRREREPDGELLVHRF
Summary of the method: as §1

PRPF8 = PRPF8 (UniProt Q6P2Q9)
Summary of the method: as §1

PSMD7 = target: T3, PSMD7 (UniProt P51665)
T3 sequence (whole entry): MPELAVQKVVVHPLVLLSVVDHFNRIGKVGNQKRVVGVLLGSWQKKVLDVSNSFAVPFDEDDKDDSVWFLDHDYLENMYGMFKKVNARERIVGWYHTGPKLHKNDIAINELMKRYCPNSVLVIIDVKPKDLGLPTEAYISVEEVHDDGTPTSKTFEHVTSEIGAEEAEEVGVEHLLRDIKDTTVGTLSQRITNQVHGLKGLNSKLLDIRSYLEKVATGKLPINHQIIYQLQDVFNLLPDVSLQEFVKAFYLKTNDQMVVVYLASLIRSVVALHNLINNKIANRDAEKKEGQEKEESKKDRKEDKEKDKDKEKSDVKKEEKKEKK
Summary of the method: as §1

UCHL1 = UCHL1 (UniProt P09936)
Chain of UCHL1 (P09936 whole entry, looked up): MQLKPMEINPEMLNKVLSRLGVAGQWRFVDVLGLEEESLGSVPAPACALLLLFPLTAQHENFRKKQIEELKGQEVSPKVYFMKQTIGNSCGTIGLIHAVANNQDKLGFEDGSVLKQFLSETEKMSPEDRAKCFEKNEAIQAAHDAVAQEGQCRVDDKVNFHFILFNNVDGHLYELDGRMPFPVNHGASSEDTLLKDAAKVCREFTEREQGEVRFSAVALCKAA
Summary of the method: as §1

UCHL3 = target: T4, UCHL3 (UniProt P15374)
T4 sequence (whole entry): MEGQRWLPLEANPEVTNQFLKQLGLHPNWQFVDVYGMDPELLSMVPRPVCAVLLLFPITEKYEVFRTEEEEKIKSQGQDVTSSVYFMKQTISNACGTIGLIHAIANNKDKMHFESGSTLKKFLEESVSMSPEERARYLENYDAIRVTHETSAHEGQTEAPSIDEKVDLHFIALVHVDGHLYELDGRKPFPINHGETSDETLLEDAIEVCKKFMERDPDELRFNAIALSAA
Summary of the method: as §1

UCHL5 = target: T5, UCHL5 (UniProt Q9Y5K5)
T5 sequence (whole entry): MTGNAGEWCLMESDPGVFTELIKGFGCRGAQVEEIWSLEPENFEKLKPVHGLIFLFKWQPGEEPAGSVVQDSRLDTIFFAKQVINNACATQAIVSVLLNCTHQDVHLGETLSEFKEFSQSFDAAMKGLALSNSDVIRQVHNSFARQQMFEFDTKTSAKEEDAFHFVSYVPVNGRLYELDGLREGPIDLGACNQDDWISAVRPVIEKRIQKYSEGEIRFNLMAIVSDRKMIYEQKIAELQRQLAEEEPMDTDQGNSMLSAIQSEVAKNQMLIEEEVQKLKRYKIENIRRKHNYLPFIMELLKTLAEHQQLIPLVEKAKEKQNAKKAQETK
Summary of the method: as §1

USP10 = USP10 (UniProt Q14694)
Chain of USP10 (Q14694 whole entry): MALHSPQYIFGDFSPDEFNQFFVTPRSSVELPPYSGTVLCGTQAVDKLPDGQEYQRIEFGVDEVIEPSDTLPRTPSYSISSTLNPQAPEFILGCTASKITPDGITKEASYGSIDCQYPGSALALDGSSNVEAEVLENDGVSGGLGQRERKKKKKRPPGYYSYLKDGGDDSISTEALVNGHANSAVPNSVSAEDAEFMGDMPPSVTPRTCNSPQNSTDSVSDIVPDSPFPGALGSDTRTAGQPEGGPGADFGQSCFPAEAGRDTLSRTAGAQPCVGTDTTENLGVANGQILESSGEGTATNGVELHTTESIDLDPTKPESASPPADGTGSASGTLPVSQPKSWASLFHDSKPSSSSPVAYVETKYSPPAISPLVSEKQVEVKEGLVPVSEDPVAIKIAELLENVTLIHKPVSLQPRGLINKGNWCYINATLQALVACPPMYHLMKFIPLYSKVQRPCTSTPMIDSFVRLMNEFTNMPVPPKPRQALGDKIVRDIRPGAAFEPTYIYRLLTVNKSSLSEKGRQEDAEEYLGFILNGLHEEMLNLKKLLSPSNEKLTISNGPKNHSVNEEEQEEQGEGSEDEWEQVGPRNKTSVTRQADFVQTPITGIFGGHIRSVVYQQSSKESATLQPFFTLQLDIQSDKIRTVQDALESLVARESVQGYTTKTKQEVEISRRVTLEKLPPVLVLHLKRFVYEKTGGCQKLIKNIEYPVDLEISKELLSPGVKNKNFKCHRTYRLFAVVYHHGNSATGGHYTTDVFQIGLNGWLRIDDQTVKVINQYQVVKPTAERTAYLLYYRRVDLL
Summary of the method: as §1

USP15 = target: T6, USP15 (UniProt Q9Y4E8)
T6 sequence (whole entry): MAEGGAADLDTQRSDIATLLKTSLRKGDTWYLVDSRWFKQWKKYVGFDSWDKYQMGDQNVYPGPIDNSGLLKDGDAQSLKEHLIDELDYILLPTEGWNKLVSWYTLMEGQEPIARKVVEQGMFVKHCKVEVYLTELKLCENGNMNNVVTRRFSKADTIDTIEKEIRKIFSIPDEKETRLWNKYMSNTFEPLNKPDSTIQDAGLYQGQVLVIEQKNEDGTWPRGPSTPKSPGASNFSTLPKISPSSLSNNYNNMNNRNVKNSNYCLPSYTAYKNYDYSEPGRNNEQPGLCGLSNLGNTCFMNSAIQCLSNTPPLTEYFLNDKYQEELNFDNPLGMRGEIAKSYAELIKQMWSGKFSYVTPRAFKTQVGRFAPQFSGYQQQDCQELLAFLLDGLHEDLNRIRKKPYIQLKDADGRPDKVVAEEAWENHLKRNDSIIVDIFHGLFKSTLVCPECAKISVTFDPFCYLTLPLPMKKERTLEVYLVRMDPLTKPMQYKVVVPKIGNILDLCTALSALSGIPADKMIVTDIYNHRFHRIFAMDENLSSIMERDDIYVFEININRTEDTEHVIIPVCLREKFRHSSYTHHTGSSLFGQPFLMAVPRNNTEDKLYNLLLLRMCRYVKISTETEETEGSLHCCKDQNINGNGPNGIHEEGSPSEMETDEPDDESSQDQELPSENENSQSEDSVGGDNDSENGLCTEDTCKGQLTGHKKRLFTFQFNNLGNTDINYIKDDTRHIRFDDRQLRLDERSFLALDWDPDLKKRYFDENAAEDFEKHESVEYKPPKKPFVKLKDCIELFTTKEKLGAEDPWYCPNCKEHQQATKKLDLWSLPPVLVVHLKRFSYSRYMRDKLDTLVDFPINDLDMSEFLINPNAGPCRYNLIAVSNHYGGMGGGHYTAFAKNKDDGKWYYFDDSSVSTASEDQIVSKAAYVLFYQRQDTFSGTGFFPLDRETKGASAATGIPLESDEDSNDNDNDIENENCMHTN
Summary of the method: as §1

USP16 = USP16 (UniProt Q9Y5T5)
Chain of USP16 (Q9Y5T5 whole entry, looked up): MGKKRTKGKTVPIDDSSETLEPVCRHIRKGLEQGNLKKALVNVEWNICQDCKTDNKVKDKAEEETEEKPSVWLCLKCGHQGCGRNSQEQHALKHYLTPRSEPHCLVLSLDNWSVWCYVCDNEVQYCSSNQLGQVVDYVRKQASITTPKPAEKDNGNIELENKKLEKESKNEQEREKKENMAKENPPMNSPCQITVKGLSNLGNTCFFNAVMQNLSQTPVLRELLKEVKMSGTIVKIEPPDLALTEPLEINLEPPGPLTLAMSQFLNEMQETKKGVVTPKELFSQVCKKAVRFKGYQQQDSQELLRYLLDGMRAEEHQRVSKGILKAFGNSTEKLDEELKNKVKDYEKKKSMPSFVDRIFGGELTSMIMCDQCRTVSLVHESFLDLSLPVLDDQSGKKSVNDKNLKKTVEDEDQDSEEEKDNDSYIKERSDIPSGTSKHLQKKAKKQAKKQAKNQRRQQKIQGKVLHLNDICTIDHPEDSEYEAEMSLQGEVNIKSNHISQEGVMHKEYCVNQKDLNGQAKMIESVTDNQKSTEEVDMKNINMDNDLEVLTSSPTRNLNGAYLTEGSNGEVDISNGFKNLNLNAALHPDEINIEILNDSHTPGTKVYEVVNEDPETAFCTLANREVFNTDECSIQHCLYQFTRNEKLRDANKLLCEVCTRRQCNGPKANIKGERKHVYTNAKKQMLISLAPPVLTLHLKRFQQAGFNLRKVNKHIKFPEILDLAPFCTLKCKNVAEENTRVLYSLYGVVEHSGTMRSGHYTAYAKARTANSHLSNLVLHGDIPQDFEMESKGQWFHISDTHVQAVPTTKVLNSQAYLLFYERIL
Summary of the method: as §1

Measured: log2 ratio of Biotin-Ahx-Ub-VS probe labelling

O=C(CCl)Nc1ccc(F)cc1F
active: UCHL1 -1.47
inactive: OTUD6B -0.161 | OTUD7B -0.881 | PRPF8 -0.105 | PSMD7 -0.179 | UCHL3 0.078 | UCHL5 -0.242 | USP10 -0.129 | USP15 -0.34 | USP16 0.0073

Source: the supplement of paper PMC11732987, “Enantioselective OTUD7B fragment discovery through chemoproteomics screening and high-throughput optimisation” (Communications Chemistry, 2025)
